{"source": "PubChem BioAssay (EPA / NIEHS)", "note": "Active and inactive are the calls of the source. How the source made its calls: active means hit-call score of the fitted dose curve at least 0.9, where 1 is the maximum; inactive means score below 0.9.", "data": [{"test": "ATG_EGR_CIS: Attagene CIS-FACTORIAL HepG2 Assay for human Early Growth Response 1 (EGR1) (AID 2282938)", "settings": "HepG2 Attagene CIS-FACTORIAL EGR reporter mRNA; actives raise or lower the signal", "method": "ATG_CIS is a cell-based, multiplexed-readout assay that uses HepG2, a human liver cell line, with measurements taken at 24 hours after chemical dosing in a 24-well plate.ATG_EGR_CIS is one of 52 assay component(s) measured or calculated from the ATG_CIS assay. It is designed to make measurements of mRNA induction, a form of inducible reporter, as detected with fluorescence intensity signals by Reverse transcription polymerase chain reaction (RT-PCR) and Capillary electrophoresis technology.Data from the assay component ATG_EGR_CIS was analyzed into 1 assay endpoint. This assay endpoint, ATG_EGR_CIS, was analyzed with bidirectional fitting relative to DMSO as the negative control and baseline of activity. Using a type of inducible reporter, measures of mRNA for gain or loss-of-signal activity can be used to understand the reporter gene at the transcription factor-level as they relate to the gene EGR1. Furthermore, this assay endpoint can be referred to as a primary readout, because this assay has produced multiple assay endpoints where this one serves a reporter gene function. To generalize the intended target to other relatable targets, this assay endpoint is annotated to the dna binding intended target family, where the subfamily is zinc finger.\nHuman liver HepG2 cells are transiently transfected with multiple reporter transcription units (MRTUs) in 6-well plates using FuGene 6 reagent (Roche; 3 ml FuGene/1 mg DNA). The MRTU constructs are regulated by a cis-regulating element (promoter). […] A major difference between the CIS and TRANS system is that in CIS activities of endogenous TFs are measured, whereas the TRANS assay evaluates changes in activities of exogenous, chimeric NR-Gal4 proteins. […] At the end of 24 hour incubation, total RNA was isolated using TriZol reagent (Invitrogen). The isolated RNA is then reverse-transcribed using oligo(dT) primer and Mo-MLV reverse transcriptase (Invitrogen) with DNAse I (Ambion) treatment for 30 min. The one-tenth of the produced cDNA was amplified by PCR using Taq DNA polymerase (Invitrogen) and two reporter sequence-specific primers. The PCR products were fluorescently labeled by primer extension with 6-arboxyfluorescein (6-FAM) 5'-labeled reporter sequence-specific primer (2 min at 95 C, 20 s at 68 C and 10 min at 72 C) and these products were digested with 5U of HpaI (New England Biolabs) for 2h at 37 C. The fragments were purified using Qiaquick PCR columns (Qiagen), analyzed on an ABI 3130xL genetic analyzer (Applied Biosystems) with peak positions identified by using a set of X-rhodamine (ROX)-labeled MapMarker1000 molecular weight standards (BioVentures). The raw capillary electrophoresis data was processed using Attagraph software (Attagene).", "values": [{"compound": "CCCCCC/C=C\\CCCCCCCC(=O)O", "outcome": "inactive"}, {"compound": "CCCCCCCC(C)=O", "outcome": "inactive"}, {"compound": "O=CC1CC1", "outcome": "inactive"}, {"compound": "CC(=O)C=CC1C(C)=CCC(C)C1(C)C", "note": "(stereo not given)", "outcome": "inactive"}, {"compound": "NCCCN1CCN(CCCN)CC1", "outcome": "inactive"}, {"compound": "c1ccc(-c2ccccn2)nc1", "outcome": "inactive"}, {"compound": "NC(=O)C1CO1", "note": "(stereo not given)", "outcome": "inactive"}, {"compound": "CCO[Si](CCCN=C=O)(OCC)OCC", "outcome": "inactive"}, {"compound": "NC(CO)(CO)CO", "outcome": "inactive"}, {"compound": "CC(C)(Oc1ccc(C2CC2(Cl)Cl)cc1)C(=O)O", "note": "(stereo not given)", "outcome": "inactive"}, {"compound": "NC(=O)OCC(COC(N)=O)c1ccccc1", "outcome": "inactive"}, {"compound": "OC1CCCCCCCCCCC1", "outcome": "inactive"}, {"compound": "CC(C)CC(O)Cc1ccccc1", "note": "(stereo not given)", "outcome": "inactive"}, {"compound": "O=C(Nc1ccccc1SSc1ccccc1NC(=O)c1ccccc1)c1ccccc1", "outcome": "inactive"}, {"compound": "Nc1nc2ccccc2[nH]1", "outcome": "inactive"}, {"compound": "CCOc1nc(F)cc2nc(S(=O)(=O)Nc3c(Cl)cccc3C(=O)OC)nn12", "outcome": "inactive"}, {"compound": "CC(=O)Oc1ccc(C)cc1", "outcome": "inactive"}, {"compound": "O=C1CCCCCN1SSN1CCCCCC1=O", "AC50": "162 µM (active)"}, {"compound": "CC(C)c1ccc2c(c1)CC[C@H]1[C@](C)(CN)CCC[C@]21C", "AC50": "5.35 µM (active)"}, {"compound": "O=C(Nc1ccccc1)c1ccccc1O", "outcome": "inactive"}, {"compound": "CC(=O)OC1C2(C)CCC(C2)C1(C)C", "note": "(stereo not given)", "outcome": "inactive"}, {"compound": "NC(=O)N=NC(N)=O", "outcome": "inactive"}, {"compound": "O=C(Cl)c1cc(C(=O)Cl)cc(C(=O)Cl)c1", "outcome": "inactive"}, {"compound": "COCCCOCCCOC", "outcome": "inactive"}, {"compound": "COc1ccc2nc(N)sc2c1", "outcome": "inactive"}, {"compound": "CC1=NN(c2cc(S(=O)(=O)O)ccc2Cl)C(=O)C1N=Nc1ccccc1", "note": "(stereo not given)", "outcome": "inactive"}, {"compound": "C[C@]12C=CC(=O)C=C1CC[C@@H]1[C@@H]2[C@@H](O)C[C@@]2(C)[C@H]1CC[C@]2(O)C(=O)CO", "outcome": "inactive"}, {"compound": "O=C(OCC1CCC2OC2C1)C1CCC2OC2C1", "note": "(stereo not given)", "outcome": "inactive"}, {"compound": "O=C(O)c1cc2ccccc2nc1C(=O)O", "outcome": "inactive"}, {"compound": "OCCN(CCO)c1ccccc1", "outcome": "inactive"}, {"compound": "CCCCCCCCc1ccc(Nc2ccc(CCCCCCCC)cc2)cc1", "outcome": "inactive"}, {"compound": "C=CC(=O)OCCC(=O)O", "outcome": "inactive"}, {"compound": "N#CCc1ccc(Cl)cc1Cl", "outcome": "inactive"}, {"compound": "Cn1c([N+](=O)[O-])cnc1COC(N)=O", "outcome": "inactive"}, {"compound": "CC(=O)[C@@]1(O)CC[C@H]2[C@@H]3C[C@H](C)C4=CC(=O)C=C[C@]4(C)[C@@]3(F)[C@@H](O)C[C@@]21C", "outcome": "inactive"}, {"compound": "CCCCCCCCCCCCCCCC[N+](C)(C)CC", "outcome": "inactive"}, {"compound": "CC1(C)O[C@@H]2C[C@H]3[C@@H]4C[C@H](F)C5=CC(=O)C=C[C@]5(C)[C@@]4(F)[C@@H](O)C[C@]3(C)[C@]2(C(=O)CO)O1", "outcome": "inactive"}, {"compound": "O=C(O)CC(C(=O)O)C(CC(=O)O)C(=O)O", "note": "(stereo not given)", "outcome": "inactive"}, {"compound": "O=C1CC2CC1C1CCCC21", "note": "(stereo not given)", "outcome": "inactive"}, {"compound": "CCc1nccnc1C", "outcome": "inactive"}]}]}
